Screening data deposited in PubChem by National Center for Advancing Translational Sciences (NCATS).
The list is not random: actives were taken first. Their share in the collection is about 8.9%.
IMPase inh = qHTS Assay for Identifying the Cell-Membrane Permeable IMPase Inhibitors. Inositol monophosphatase 1 (Rattus norvegicus), P97697. CHO-M1 cells, IP1 accumulation, HTRF TR-FRET ratio. inhibition (IP1 accumulation), % at 46.1 µM. 120,000 tested, under 10 active. AID 901, 2007; active means well fitted curve in the direction sought with a large enough effect in the signal ratio, not every such curve was filed as active; inconclusive means small, poorly fitted or top-dose-only effect, or a change in a side signal; inactive means no such curve, though single readings can be large or run the other way; the % refers to the signal ratio;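 further: cells stimulated with carbachol in lithium chloride buffer; plate controls were DMSO basal wells for no effect and reference inhibitor wells for full effect; higher means more IMPase inhibition seen as more IP1 and lower FRET ratio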
Target sequence (P97697 whole entry, looked up): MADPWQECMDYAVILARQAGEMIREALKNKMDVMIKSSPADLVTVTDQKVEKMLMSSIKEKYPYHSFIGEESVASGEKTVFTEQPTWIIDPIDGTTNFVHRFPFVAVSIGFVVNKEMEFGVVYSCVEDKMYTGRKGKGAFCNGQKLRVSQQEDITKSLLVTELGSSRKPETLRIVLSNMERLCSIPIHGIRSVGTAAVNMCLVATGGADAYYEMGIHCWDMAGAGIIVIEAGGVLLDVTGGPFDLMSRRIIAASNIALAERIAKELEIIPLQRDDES
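The IP-One HTRF competitive assay in carbachol-stimulated CHO-M1 cells quantifies cellular IP1. Compounds spanned up to 46 uM final, and activity is expressed as AC50 from concentration-response fits of the ratio and donor data.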
IMPase Li cell = qHTS Assay for Identifying the Cell-Membrane Permeable IMPase Inhibitors: Potentiation with Lithium; Potency, µM (top dose mostly 59.4 µM), for the others: top-dose activity, negative = IMPase inhibition, actives largely listed as inhibitors; CHO-M1 cells, IP1 TR-FRET (IP-One), carbachol + lithium; 210,000 compounds, 0.35% hits;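 further: IP1 builds up when IMPase is blocked and the TR-FRET signal falls; potency means the concentration at half of the fitted maximal effect; plate controls were basal vehicle for no effect and high inhibitor control for full effect; nearly all actives have a fitted effect of over 50% in size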
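Readout is a homogeneous TR-FRET IP1 immunoassay (Ex 320, Em 665 and 620), where raised cytosolic IP1 lowers signal. Cells were CHO-M1 treated 30 min at 37C with test compounds plus a little lithium; AC50 values came from Hill-equation fitting.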
ALDH1A1 block = qHTS Assay for Inhibitors of Aldehyde Dehydrogenase 1 (ALDH1A1). Aldehyde dehydrogenase 1A1 (Homo sapiens), P00352. Purified ALDH1A1, NADH fluorescence, propionaldehyde substrate. Potency, µM (highest dose often 75.3 µM), for inactives: at the top dose activity, negative = inhibition, actives largely listed as inhibitors. 220,000 compounds, 7.3% hits; active means well fitted inhibition curve with a large enough effect, not every such curve was filed as active; inconclusive means small, poorly fitted or top-dose-only effect, or another doubt; inactive means no such curve, though single readings can be large or run the other way;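 further: potency means the concentration at half of the fitted maximal effect; plate controls were no enzyme wells and a reference inhibitor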
HPGD inh = qHTS Assay for Inhibitors of HPGD (15-Hydroxyprostaglandin Dehydrogenase) | 15-hydroxyprostaglandin dehydrogenase [NAD(+)] (Homo sapiens), P15428 | purified HPGD, NADH fluorescence kinetic, PGE2 substrate | Potency, µM, for inactives: at the top dose activity change, negative = inhibition, most hits filed as inhibitors | 150,000 compounds, 4.3% hits | AID 894, 2007; active means well fitted inhibition curve with a large enough effect, not every such curve was filed as active; inconclusive means small, poorly fitted or top-dose-only effect, or another doubt; inactive means no such curve, though single readings can be large or run the other way; further: potency means the concentration at half of the fitted maximal effect
Target sequence (P15428 whole entry, looked up): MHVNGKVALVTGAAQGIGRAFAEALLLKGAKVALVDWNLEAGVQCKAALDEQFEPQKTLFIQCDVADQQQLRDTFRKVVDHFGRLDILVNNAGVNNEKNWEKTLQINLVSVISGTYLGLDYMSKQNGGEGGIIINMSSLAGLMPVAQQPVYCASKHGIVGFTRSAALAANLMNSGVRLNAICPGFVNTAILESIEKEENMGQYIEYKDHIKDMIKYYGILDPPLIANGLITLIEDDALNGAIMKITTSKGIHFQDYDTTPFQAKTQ
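NADH formation kinetics: reaction with 30 uM PGE2 and 1 mM NAD+ (final), 20 nM enzyme, Tris-HCl pH 8 with Tween 20, after 15 min compound preincubation at room temperature. Fluorescence change, last versus first of five reads.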
NPSR antagonist = qHTS Assay for Antagonists of the Neuropeptide S Receptor: cAMP Signal Transduction | Q6W5P4 | CHO-NPSR cells, cAMP TR-FRET, antagonist mode | Potency, µM (titrated, usually from 38.3 µM), for the others: top-dose activity change, negative = inhibition, usual class: inhibitors | 220,000 compounds, 1% hits | AID 1461, 2008; further: potency means the concentration at half of the fitted maximal effect; nearly all actives have a fitted effect of over 50% in size
12-hLO inh = qHTS Assay for Inhibitors of 12-hLO (12-human lipoxygenase); 150,000 compounds, 0.12% hits; purified 12-hLO, xylenol orange hydroperoxide absorbance; Potency, µM (series often up to 57.1 µM), inactives show at the highest dose activity change, negative = inhibition, most hits filed as inhibitors; AID 1452, 2008; Polyunsaturated fatty acid lipoxygenase ALOX12 (Homo sapiens), P18054; further: potency means the concentration at half of the fitted maximal effect; nearly all actives have a fitted effect of over 55% in size
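Hydroperoxide formation by human 12-lipoxygenase from 40 uM arachidonic acid was followed colorimetrically via ferric-xylenol orange complex, using the 573/405 nm absorbance ratio. Enzyme concentration was 150 nM, with 30 min reaction at room temperature.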
The depositor's hits bear a star; ? = inconclusive; · = no result given; [ ] = remark or other dose. Unless noted, the call rests on the fitted dose curve; in most records, active means well fitted curve in the direction sought with a large enough effect; inconclusive means small, poorly fitted or top-dose-only effect, or another doubt; inactive means no such curve, though single readings can be large; an effect the other way counts as inactive or inconclusive. Unless noted, on the % scale 0 is the no-effect control and ±100 the full control effect.

SMILES	IMPase inh	IMPase Li cell	ALDH1A1 block	HPGD inh	NPSR antagonist	12-hLO inh
CCCCn1c(SCC(=O)c2ccccc2)nc2ccsc2c1=O	·	13%	7.1µM*	-1%	-44%	2%
COc1cccc2c(=O)n(CC(=O)Nc3cccc(F)c3)ccc12	-23	14µM*	?	?	-3%[46.1 µM]	-4%
Cc1ccc(C(=O)CCNc2ccc(Cl)cc2)o1	4	33%[38.3 µM]	4µM*	-10%	-12%[46.1 µM]	2%
O=C(c1ccccc1)n1c(=S)nc2ccccn21	8	·	-2%	·	-2%[46.1 µM]	-3%
CCOC(=O)CSc1nc(C)c(C(C)=O)cc1C#N	-7	9%	20%	22µM*	1%[46.1 µM]	8%
COCCSc1nnc(NC(=O)Cc2ccccc2OC)s1	14	22%[38.3 µM]	22µM*	-16%	-13%[46.1 µM]	5%
O=[N+]([O-])c1ccc(S(=O)(=O)Cc2ccccc2)c([N+](=O)[O-])c1	·	7%	1.3µM*	-15%	·	-5%[11.4 µM]
COC(=O)CCc1sc(NC2CCCCC2)nc1-c1ccc(OC)cc1	·	3%	?	22µM*	-10%	-9%
CCc1nnc(NS(=O)(=O)c2ccc(NC(=S)NC(=O)c3ccc(OC)cc3)cc2)s1	9	10%	18µM*	?	?	?
CCCCn1c(SCC(=O)NCc2ccco2)nnc1-c1ccco1	0	-4%[38.3 µM]	20µM*	-24%	-14%[46.1 µM]	-3%
COC(=O)[C@H](CC(C)C)NC(=O)NCCCc1ccccc1	·	4%	4%	1%	-1%	-1%
Cc1ccc(C(=O)n2nc(-c3ccco3)nc2N)cc1	1	1%[38.3 µM]	?	?	1%[46.1 µM]	0%
COc1ccc(/C=C2\SC(=S)N(CCCC(=O)Nc3ccccn3)C2=O)cc1OC	·	6%	-10%	-20%	-11%	2%
O=C(Oc1ccc(C(=S)N2CCOCC2)cc1Br)c1ccccc1F	·	-11%	25µM*	32µM*	5%	-4%
COc1cccc(NC(=S)/C(=C(\[O-])c2ccc([N+](=O)[O-])cc2)[n+]2ccccc2)c1	·	13%	13µM*	·	-7%	·
S=C(NCc1cccs1)Nc1cccc(Cl)c1	-1	3%	5%	13µM*	7%[46.1 µM]	-14%
Cc1ccc(-c2n[nH]c(=S)n2/N=C/c2ccc(C)s2)cc1	-5	-22%[38.3 µM]	3%	4µM*	?	-1%
CCc1ccc(-c2cc(-c3n[nH]c(=S)n3CC)c3ccccc3n2)cc1	·	-7%	?	?	-17%	-4%
COc1ccc(CNC(=O)CCCc2ccccc2)cc1	·	-2%	1.1µM*	-25%	11%	5%
COC(=O)CSC1=C(C#N)C(=O)NC(c2ccccc2)S1 (stereo not drawn)	-3	22%[38.3 µM]	24µM*	-22%	?	?
Cc1ccccc1OCC(O)Cn1c(Br)nc2c1c(=O)[nH]c(=O)n2C (stereo not drawn)	·	6%	-14%	·	17%	·
BrC(=C\c1ccccc1)/C=N/Nc1nc2ccccc2[nH]1	·	17%	?	-19%	-30%	-7%
CCCc1cc(=O)oc2cc(C)c3c(-c4ccccc4)c(C)oc3c12	1	·	·	·	·	·
CCN(CC)S(=O)(=O)c1ccc2nc(CCl)[nH]c2c1	·	-9%	20µM*	·	-4%	·
CC1CCN(c2c(NCC3CCC(C(=O)Nc4ccccn4)CC3)c(=O)c2=O)CC1 (stereo not drawn)	·	10%	7%	22µM*	-4%	-1%
SMILES	IMPase inh	IMPase Li cell	ALDH1A1 block	HPGD inh	NPSR antagonist	12-hLO inh
Cc1ccc(N2CCN(C(=S)c3ccc(-c4cccc([N+](=O)[O-])c4)o3)CC2)cc1	·	12%	3.2µM*	·	-18%	·
CC(C)C1C(C#N)=C(N)SC(N)=C1C#N	4	-15%[38.3 µM]	8.9µM*	?	-24%[46.1 µM]	-3%
CN(C)S(=O)(=O)c1ccc(NC(=S)NC(=O)c2cccs2)cc1	·	·	?	·	18%	·
COc1ccccc1Nc1nnc(SCC(=O)Nc2nc(-c3ccc(F)cc3)cs2)s1	·	3%	?	·	-3%	·
CCc1ccc(C(=O)NNc2ccc(Cl)cc2)cc1	·	·	?	·	16%	·
O=C1c2ccccc2CN1CCSC(=S)N1CCOCC1	·	-2%	?	28µM*	14%	-1%
NC(=S)Nc1cc2ccccc2c2ccccc12	-13	-8%[38.3 µM]	0.4µM*	-8%	12%[46.1 µM]	?
CCOCCCn1c(SCc2nc3sc(C(=O)O)c(C)c3c(=O)[nH]2)nnc1-c1ccc(Cl)cc1	·	-3%	?	·	1%	·
CN(C)C/C=C(/c1ccc(Br)cc1)c1cccnc1	·	25%	-6%	?	3%[46.1 µM]	·
CCCOc1ccc(C(CC(=O)O)NC(=O)c2sc3ccccc3c2Cl)cc1 (stereo not drawn)	·	3.2µM*	?	·	-29%	·
CCS(=O)(=O)N1CCN(c2ccc(C(=O)N3CCOCC3)cc2[N+](=O)[O-])CC1	·	·	·	·	7%	·
Oc1ccc(C2CNCCc3c2cc(O)c(O)c3Cl)cc1 (stereo not drawn)	·	29%	?	-16%	-16%[46.1 µM]	·
